Screens deposited in PubChem by several laboratories.
Gli-Sufu block: Gli-Sufu pathway antagonism | inhibition, % at 5 µM | 340,000 tested, 0.74% active | Sufu-KO-LIGHT fibroblasts, Gli luciferase reporter luminescence;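 active = inhibition above about 55%, limit read from the data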;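 also: 0% = DMSO-treated cells and 100% = wells with medium but no cells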
SRC2 inh: inhibits human steroid receptor coactivator 2; HEK293 GAL4-SRC2 luciferase reporter, luminescence; inhibition, % at 9 µM; 370,000 tested, 0.17% active;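 active = inhibition above the mean inhibition of all tested compounds plus 3 SD, set per campaign, cut at about 52% in these data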;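 also: 0% = DMSO treated cells and 100% = cells given Gossypol at 36 µM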
COUP-TFII inh: blocks human COUP-TFII nuclear receptor. P24468. HEK293T NGFI-A luciferase reporter, luminescence. inhibition, % at 8.6 µM. 370,000 tested, 0.7% active. AID 686940;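 active = inhibition above a per-plate cutoff, mean inhibition of test wells between control levels plus 3 SD, cut at about 38% in these data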;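 also: cells cotransfected with COUP-TFII expression vector driving the NGFI-A reporter; 0% = median of COUP-TF2 test wells and 100% = reporter-only cells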
NCOA1 inh: inhibitors of human steroid receptor coactivator 1 (SRC1); AID 588354; inhibition, % at 3.6 µM; 360,000 tested, 0.12% active; HEK293 GAL4-SRC1 luciferase reporter, luminescence;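 active = inhibition above the campaign mean plus 3 SD, with each screening campaign given its own cutoff, cut at about 60% in these data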;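 also: 0% = DMSO treated cells and 100% = gossypol at 36 µM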
NR5A2 inv ag: inverse agonists of human LRH-1 (NR5A2) | inhibition, % at 3.6 µM | HEK293T StAR-luciferase reporter, LRH-1 transfected, 24 h | 360,000 tested, 0.13% active;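 active = inhibition above the mean inhibition of all tested compounds plus 3 SD, cut at about 73% in these data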;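 also: 0% = DMSO wells and 100% = reporter-only cells lacking LRH-1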
NCOA3 inh: inhibits human SRC3 coactivator; Q9Y6Q9; HEK293 GAL4-SRC3 luciferase reporter, luminescence; inhibition, % at 3.6 µM; 360,000 tested, 0.17% active; AID 588352;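 active = inhibition above a per-campaign cutoff, the mean of all compounds plus 3 SD, cut at about 60% in these data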;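 also: 0% = DMSO-treated cells and 100% = gossypol-treated cells at 36 µM; higher means less SRC3-driven luciferase light from the GAL4 reporter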
The depositor's hits bear a star. Hits are enriched below; roughly 1.3% of the tested compounds scored in any of these assays.

How did O=C(NC1CCCCC1)C(c1cccnc1)N(C(=O)CCl)c1ccccc1Cl (stereo not drawn) do in these assays?
Gli-Sufu block: 15; SRC2 inh: 59*; COUP-TFII inh: 9; NCOA1 inh: 51; NR5A2 inv ag: 58; NCOA3 inh: 59

How did Cc1cc(=O)c2ccccc2n1CC(=O)NCc1ccccc1 do in these assays?
Gli-Sufu block: 12; SRC2 inh: 5; COUP-TFII inh: 6; NCOA1 inh: -1; NR5A2 inv ag: 11; NCOA3 inh: 21

What do the screens show for `Cc1cccc(-c2nnc(SCc3cccc4ccccc34)n2-c2ccc(Cl)cc2)c1`?
SRC2 inh: 17; COUP-TFII inh: 28

How did Cc1ccc(-c2nc(NC(=O)c3nn(C)cc3[N+](=O)[O-])sc2C)cc1 do in these assays?
Gli-Sufu block: 11; SRC2 inh: 52*; COUP-TFII inh: 30; NCOA1 inh: -18; NR5A2 inv ag: 44; NCOA3 inh: 4

What do the screens show for `Cc1nc2cc(-c3ccc(Cl)cc3)nn2c(C)c1CCC(=O)NC(C)c1ccc2c(c1)OCCO2` (stereo not drawn)?
Gli-Sufu block: 23; SRC2 inh: 73*; COUP-TFII inh: 26; NCOA1 inh: 17; NR5A2 inv ag: 2; NCOA3 inh: 13

How did CCn1c2ccccc2c2cc(Nc3cc(C)nc4ncnn34)ccc21 do in these assays?
Gli-Sufu block: 62*; SRC2 inh: 40; COUP-TFII inh: -98; NCOA1 inh: -26; NR5A2 inv ag: 39; NCOA3 inh: 16

What do the screens show for `C/C(C=NNC(=O)CSc1nnc(-c2ccccc2)n1-c1ccc(C)cc1)=C\c1ccco1`?
SRC2 inh: -5; COUP-TFII inh: 14

How did O=C1C(=C(I)I)c2ccccc2-c2ccccc21 do in these assays?
Gli-Sufu block: 18; SRC2 inh: 86*; COUP-TFII inh: 28; NCOA1 inh: -77; NR5A2 inv ag: 44; NCOA3 inh: -33

How did COc1ccc(-c2cc(NC(=O)Cc3c[nH]c4ccccc34)ccc2Nc2cccnc2)cc1F do in these assays?
SRC2 inh: 22; COUP-TFII inh: -5

Results for COc1ccc(S(=O)(=O)N2CCSC2)cc1C ?
Gli-Sufu block: -6; SRC2 inh: 1; COUP-TFII inh: 10; NCOA1 inh: -8; NR5A2 inv ag: 22; NCOA3 inh: 20

How did CCCN(CC)c1ncnc2[nH]ncc12 do in these assays?
Gli-Sufu block: -15; SRC2 inh: 55*; COUP-TFII inh: 14; NCOA1 inh: 65*; NR5A2 inv ag: 41; NCOA3 inh: 65*

What do the screens show for `CN(C)c1cccc(/C=C2\CC3(OC(=O)c4ccccc4)CCCN2C3)c1` (stereo not drawn)?
SRC2 inh: 17; COUP-TFII inh: -6

What do the screens show for `Cc1c(C)n(C)c2ccc(C(=O)NCCCN3CCN(c4ccccc4F)CC3)cc12`?
Gli-Sufu block: 25; SRC2 inh: 6; COUP-TFII inh: -2; NCOA1 inh: -17; NR5A2 inv ag: 3; NCOA3 inh: -4

Results for COc1ccc(CCN(Cc2cccs2)S(=O)(=O)c2ccccc2)cc1OC ?
SRC2 inh: -2; COUP-TFII inh: 8

Results for CCC(=O)N(C1=C(NC(C)C)C(=O)c2ccccc2C1=O)C(C)C ?
Gli-Sufu block: 8; SRC2 inh: -7; COUP-TFII inh: 3; NCOA1 inh: 8; NR5A2 inv ag: 12; NCOA3 inh: 4

What do the screens show for `COc1cc(/C=C2\CC/C(=C\c3cc(OC)c(OC)c(OC)c3)C2=O)cc(OC)c1OC`?
Gli-Sufu block: 28; SRC2 inh: -7; COUP-TFII inh: 0; NCOA1 inh: -8; NR5A2 inv ag: -1; NCOA3 inh: 25

Results for C=C(NC(=O)C(=C)NC(=O)c1csc(C2=NC3c4csc(n4)C4NC(=O)c5csc(n5)C(C(C)(O)C(C)O)NC(=O)C5CSC(=N5)/C(=C/C)NC(=O)C(C(C)O)NC(=O)c5csc(n5)C3(CC2)NC(=O)C(C)NC(=O)C(=C)NC(=O)C(=C)NC(=O)C(C(C)C)NC2C=Cc3c(C(C)O)cc(nc3C2O)C(=O)OC4C)n1)C(N)=O (stereo not drawn) ?
Gli-Sufu block: 66*; SRC2 inh: 12; COUP-TFII inh: 42*; NCOA1 inh: -90; NR5A2 inv ag: -29; NCOA3 inh: -44

Results for COc1ccc2[nH]c3c(c2c1)CCNC3=O ?
Gli-Sufu block: -6; SRC2 inh: 31; COUP-TFII inh: 16; NCOA1 inh: 53; NR5A2 inv ag: 36; NCOA3 inh: 65*

How did CCc1ccc(-c2nc(CSCC(=O)NC3CC3)c(C)o2)cc1 do in these assays?
Gli-Sufu block: 80*; SRC2 inh: 56*; COUP-TFII inh: 22; NCOA1 inh: 19; NR5A2 inv ag: 18; NCOA3 inh: 20

Results for CCOC(=O)C1=C(CC)OC(N)=C(C#N)C1c1cccs1 (stereo not drawn) ?
Gli-Sufu block: -10; SRC2 inh: 11; COUP-TFII inh: 0; NCOA1 inh: 4; NR5A2 inv ag: -32; NCOA3 inh: 4

Results for CN(C)c1ccc(/C=C/c2ccc3ccccc3n2)cc1 ?
Gli-Sufu block: 28; NCOA1 inh: 62*; NR5A2 inv ag: 63; NCOA3 inh: 64*

How did Cc1nc(N2CCN(C(=O)c3ccco3)CC2)c2c3c(sc2n1)CCCC3 do in these assays?
Gli-Sufu block: 16; SRC2 inh: 1; COUP-TFII inh: 8; NCOA1 inh: 2; NR5A2 inv ag: -15; NCOA3 inh: 1

How did Cc1ccc(NC(=O)C2=C(c3ccccc3)S(=O)(=O)CCS2(=O)=O)cc1 do in these assays?
Gli-Sufu block: 23; SRC2 inh: 74*; COUP-TFII inh: 20; NCOA1 inh: -60; NR5A2 inv ag: 56; NCOA3 inh: -31

How did CC(C)(C)OC(=O)n1ccc2ccc(-c3ccc4cc[nH]c4c3)cc21 do in these assays?
SRC2 inh: -25; COUP-TFII inh: -30

Results for O=C(N[C@H]1C[C@@H]2O[C@@H](CO)CC[C@@H]2O[C@@H]1CCc1ccc(-c2cccnc2)cc1)c1cccc(F)c1 ?
SRC2 inh: 10; COUP-TFII inh: -11

What do the screens show for `COc1cc(-c2cnc3c(NC=O)cc(-c4ccc(N5CCN(C)CC5)cc4)cn23)cc(OC)c1OC`?
SRC2 inh: -25; COUP-TFII inh: -88; NCOA1 inh: -63; NR5A2 inv ag: -72; NCOA3 inh: -86

How did Cc1ccc(-n2c(SCc3cccc(F)c3)nc3ccccc3c2=O)cc1 do in these assays?
SRC2 inh: 5; COUP-TFII inh: 0

What do the screens show for `COc1cccc(/C=N/Nc2ncnc(Cl)c2N)c1O`?
Gli-Sufu block: 79*; SRC2 inh: 30; COUP-TFII inh: -4; NCOA1 inh: 2; NR5A2 inv ag: -14; NCOA3 inh: 66*

What do the screens show for `Cc1ccc(NC(=O)NNC(=O)COc2ccc([N+](=O)[O-])cc2)cc1C`?
Gli-Sufu block: 28; SRC2 inh: 4; COUP-TFII inh: 3; NCOA1 inh: 4; NR5A2 inv ag: -21; NCOA3 inh: 22

How did N=C1S/C(=C\c2ccc(-c3cccc(Cl)c3)o2)C(=O)N1c1nccs1 do in these assays?
Gli-Sufu block: 88*; SRC2 inh: -17; COUP-TFII inh: -5; NCOA1 inh: -9; NR5A2 inv ag: 12; NCOA3 inh: 5
